Assay outcomes from PubChem.
The entries come from a sample that favours hits as a whole.
Pf Dd2 growth – inhibitors of Plasmodium falciparum Dd2 growth | P. falciparum Dd2 growth, SYBR Green, 72 h | Potency, µM (titrated, usually from 28.9 µM), for inactives: at the top dose activity, negative = inhibition, most hits filed as inhibitors | 120,000 compounds, 4.3% hits; active = well fitted inhibition curve with a large enough effect;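 also: plate controls were DMSO vehicle for no effect and reference drug for full effect; nearly all actives have a fitted effect of over 65% in size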
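Infected erythrocytes (Dd2, 0.3% parasitemia, 2.5% hematocrit final) are added to compound in RPMI-1640/Albumax II medium, grown 72 h at 37C in low oxygen, then lysed with saponin/Triton-X containing SYBR Green and read by fluorescence.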
An asterisk follows results filed as active; i = inactive; [ ] = remark or other dose. Potency is read from the fitted curve at half-maximal effect.

SMILES	Pf Dd2 growth
Cc1ccc(C(=O)Nc2nc3n(n2)C(c2ccc(F)cc2)C=C(c2ccccc2)N3)cc1 (centres undefined)	6.3µM*
CC(CCc1ccccc1)NC(=O)C1CCN(c2cc(C(F)(F)F)ncn2)CC1 (centres undefined)	-22%
Cn1nnnc1SCCCNCc1cccc(OCc2ccccc2Cl)c1	10µM*
Cc1ccncc1-c1c(C)nn2c1N(Cc1cccc(O)c1)CCC2	i
O=C(O)C[C@@H]1CCN(S(=O)(=O)c2ccccc2)C[C@@H]1CCN1CCN(c2cccc(C(F)(F)F)c2)CC1	12%
CS(=O)(=O)N1CCC(C2CCN(Cc3cccs3)C2)CC1 (centres undefined)	13µM*
O=C(Cn1nc2c(cc1=O)CCCC2)NCCc1nc2ccccc2[nH]1	4%
COc1ccc(Cl)cc1-c1ccc2c(c1)C(=O)N1CCN(C(=O)c3ccccc3)C[C@@H]1C(=O)N2	i
COc1cccc(CN2CC[C@@H](CO)N(C)c3cccnc3C2)c1	i
CN1CCN(CCC(=O)Nc2ccc(Cl)cc2)CC1	i
COc1ccc(CCNc2ncnc3c2CN(c2ccccc2C)C(=O)CN3C)cc1	i
CCCNC(=O)C1COC2(CCN(C(=O)c3ccccc3Cl)CC2)N1C(=O)c1cccc(F)c1 (centres undefined)	-17%
Cc1ccc(Nc2c(-c3cccnc3)nc3ccc(C)cn23)cc1	-12%
Cc1ccccc1-c1nnc(CN2CCN(c3cc(Cl)ccc3C)CC2)o1	-10%
CC(C)NC(=O)c1nc(-c2cccnc2)c2cnccn12	i
CC1CCC2(CC1)NC(=O)N(CC(=O)N(C)C1CCCCC1)C2=O (centres undefined)	16%
COc1cc(Cl)c(C)cc1NC(=O)c1ccc(CN2C(=O)CCn3nc(C)cc32)cc1	-3%
O=C(c1ccc2c(c1)OCO2)N1CCN(c2cc(-c3ccc(F)cc3)[nH]n2)CC1	i
COc1ccc(NC(=O)c2c(NCc3ccc(C)o3)sc3c2CCCCC3)c(OC)c1	11µM*
Cc1ccc(C(C)NC(=O)CNC23CC4CC(CC(C4)C2)C3)cc1 (centres undefined)	6.3µM*
Cc1nc(N2CCN(C(=O)COc3ccccc3)CC2)cc(C(F)(F)F)n1	-4%
CSc1ccc(NC(=O)c2cc(-c3ccc[nH]3)n[nH]2)cc1	13µM*
COC(=O)[C@@H]1Cc2ncn(C)c2CN1S(=O)(=O)c1cccs1	i
CCOc1ccc(-n2c(SCC(=O)NC3CCCCC3)nc3c([nH]c4ccccc43)c2=O)cc1	-15%
Cc1ccc(CSc2nc3ccncc3n2Cc2nc(-c3ccc(Cl)cc3)oc2C)cc1	5%
SMILES	Pf Dd2 growth
COc1ccc(C(C)NC(=O)c2noc(-c3ccc[nH]c3=O)n2)cc1OC (centres undefined)	-22%
Cn1ccnc1CN1CCOC[C@H]1c1ncc(-c2cccc(Cl)c2)[nH]1	5µM*
CCOc1ccc(CNC(=O)c2cnc(SC)nc2CC)cc1	i[5.79 µM]
O=C(N1CCOCC1)N1CCOC[C@H]1c1ncc(-c2ccc(OC(F)(F)F)cc2)[nH]1	-28%[44.1 µM]
Cc1ccc(SC2CCN(C(=O)c3cn(CCc4ccccc4)nn3)CC2)cc1	-4%
O=C(NC1C[C@H]2CC[C@@H](C1)N2C(=O)Cc1ccsc1)c1ccc(F)cc1 (some centres undefined)	-24%
O=C(Cn1ncc2c3ccccc3n(Cc3cccc(Cl)c3)c2c1=O)N1CCCCCC1	8.9µM*
O=C(c1cccc(F)c1)N1CCC(Oc2cccnc2)C1 (centres undefined)	1%
CN(CC1CCOC1)C(=O)Nc1cccc(Cl)c1 (centres undefined)	32%[5.79 µM]
COc1ccc(CCC(=O)NC2CCN(C(=O)c3cc4c(=O)[nH]c(C)cn4n3)CC2)cc1	i
CCN1CCN(c2cc3c(cc2F)c(=O)c(S(=O)(=O)c2ccccc2)cn3C)CC1	-5%
CN1[C@@H](CCC(=O)NCc2cccs2)CNC(=O)[C@@H]2[C@H]1CCN2C1CCOCC1	6%[44.1 µM]
COc1ccc(Cl)cc1NC(=O)CN1C(=O)NC2(CCCCC2)C1=O	i
Cc1ccc(/C=C/c2onc(C)c2S(=O)(=O)N2CCC(C(=O)N3CCN(c4cc(C)ccc4C)CC3)CC2)cc1	8.9µM*
CCOc1ccccc1CN1CCC2(CCN(C(=O)c3cccc(OC)c3)CC2)Oc2ccccc21	-31%
COc1cc(-c2nc(-c3c(C)noc3C)cc3cc(C)oc23)ccn1	11µM*
Cc1ccc(-c2cc3c(n2-c2ccc(C)cc2)CC(C)(C)CC3=O)cc1	-25%[5.79 µM]
O=Cc1cccc(-c2cccs2)c1	-14%[44.1 µM]
Cc1cn2nc(C(=O)NCc3ccncc3)cc2c(=O)[nH]1	24%
Cc1ccc(C)c(NC(=O)c2ccc3c(c2)CCN3S(=O)(=O)c2ccccc2)c1	-19%
O=C(CCc1nnn2c1CN(S(=O)(=O)c1ccc(F)cc1)CC2)N1CCOCC1	-12%
CCN(CC)CCCNC(=O)c1nn(-c2ccc(OC)cc2)c(=O)c2c1c1ccccc1n2C	6%
Cc1nc2c(c(NCCc3nc(C)c(Cl)s3)n1)CCNCC2	-10%
O=C(c1ccccn1)N1CCC2(CC1)CC(N(Cc1ccccc1)C1CC1)CCO2 (centres undefined)	-6%
O=C(CCc1nc2ccccc2s1)N1CCC(Cc2noc(-c3ccc(F)cc3)n2)C1 (centres undefined)	-19%
SMILES	Pf Dd2 growth
COc1ccc(C(=O)NCc2nnc3ccc(-c4ccc(Cl)cc4)nn23)cc1OC	i
COc1ccc(O)c(CN2CCC(CO)(Cc3ccccc3Cl)CC2)c1	8.9µM*
COc1ccc(Cl)cc1-c1nc(C2CC(=O)N(c3ccc(F)cc3)C2)no1 (centres undefined)	11µM*
O=C(CCC1CCCN(Cc2cccnc2)C1)Nc1ccccc1F (centres undefined)	-22%
CN1[C@@H](CCC(=O)N2CCc3ccccc32)CNC(=O)[C@@H]2[C@H]1CCN2CC(C)(C)C	i
COc1cc2c(cc1OC)C(CNC(=O)c1ccccc1)N(C(=O)Nc1cccc(F)c1)CC2 (centres undefined)	-11%
COCCNC(=O)C1COC2(CCN(C(=O)c3ccc(F)cc3)CC2)N1C(=O)c1ccc(C)cc1 (centres undefined)	0%
CCC(=O)N1CCc2nc(N3CCN(Cc4cccnc4)CC3)sc2C1	i
CCc1ccccc1NC(=O)Cn1nnc(C(=O)NCc2ccccc2Cl)c1N	-6%
